Test in all cases: DAPPL (digital affinity profiling via proximity ligation, sequencing); 10 mM Tris-HCl pH 7.5, 50 mM NaCl, 1 mM DTT, 4% glycerol, room temperature, 30 min; GST-TFs on glutathione beads, 16-mer random dsDNA library, 0.1% formaldehyde crosslink after washing; high values mean tight binding
One assay deals with T1, FLI1 (Homo sapiens, UniProt Q01543 1-452).
T1 sequence: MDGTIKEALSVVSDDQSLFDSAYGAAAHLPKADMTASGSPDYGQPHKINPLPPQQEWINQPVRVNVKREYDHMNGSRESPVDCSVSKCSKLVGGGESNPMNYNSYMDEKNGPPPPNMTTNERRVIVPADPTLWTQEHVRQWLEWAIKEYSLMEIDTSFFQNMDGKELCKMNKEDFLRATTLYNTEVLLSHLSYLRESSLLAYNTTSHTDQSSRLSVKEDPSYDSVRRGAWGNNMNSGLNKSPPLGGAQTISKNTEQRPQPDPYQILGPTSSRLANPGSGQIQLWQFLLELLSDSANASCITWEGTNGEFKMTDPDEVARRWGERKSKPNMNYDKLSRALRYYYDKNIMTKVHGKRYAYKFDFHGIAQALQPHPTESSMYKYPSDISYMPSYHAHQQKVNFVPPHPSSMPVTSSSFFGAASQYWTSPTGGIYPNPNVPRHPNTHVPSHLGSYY
The following applies: protein: recombinant; tags: N-terminal GST; dsDNA, one strand shown. In a few lines:
(§1)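 Pools were built from human transcription factors expressed in yeast as GST fusions, captured on glutathione beads and DNA-barcoded, along with a tag-only sample. Incubation with 200 nmole of a 16-mer random double-stranded DNA library lasted 30 min at room temperature in Tris/NaCl/DTT/glycerol buffer, and was followed by washing, 0.1% formaldehyde crosslinking, proximity ligation, PCR amplification and Illumina NextSeq500 sequencing. Binding signal is the quotient of each hexamer's read frequency for a factor and its frequency for the tag-only sample.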

The target in the next assay is T2, ELK1 (Homo sapiens, UniProt P19419 1-428).
T2 sequence: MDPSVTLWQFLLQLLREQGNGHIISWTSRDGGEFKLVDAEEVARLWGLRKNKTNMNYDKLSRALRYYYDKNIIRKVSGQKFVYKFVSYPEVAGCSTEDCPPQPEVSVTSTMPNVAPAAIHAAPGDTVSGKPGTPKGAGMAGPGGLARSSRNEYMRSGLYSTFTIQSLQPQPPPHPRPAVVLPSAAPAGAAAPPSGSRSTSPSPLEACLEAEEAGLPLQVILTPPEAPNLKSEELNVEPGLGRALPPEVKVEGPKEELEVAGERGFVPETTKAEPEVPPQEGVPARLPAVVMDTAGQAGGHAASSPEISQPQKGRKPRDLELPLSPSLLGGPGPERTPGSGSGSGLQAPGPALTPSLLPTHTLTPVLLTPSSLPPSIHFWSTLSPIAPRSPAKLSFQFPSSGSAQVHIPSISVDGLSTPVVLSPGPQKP
The following applies: protein: recombinant; tags: N-terminal GST; dsDNA, one strand shown. In a few lines: as §1

In the next assay the target is T3, GABPA (Homo sapiens, UniProt Q06546 1-454).
T3 sequence: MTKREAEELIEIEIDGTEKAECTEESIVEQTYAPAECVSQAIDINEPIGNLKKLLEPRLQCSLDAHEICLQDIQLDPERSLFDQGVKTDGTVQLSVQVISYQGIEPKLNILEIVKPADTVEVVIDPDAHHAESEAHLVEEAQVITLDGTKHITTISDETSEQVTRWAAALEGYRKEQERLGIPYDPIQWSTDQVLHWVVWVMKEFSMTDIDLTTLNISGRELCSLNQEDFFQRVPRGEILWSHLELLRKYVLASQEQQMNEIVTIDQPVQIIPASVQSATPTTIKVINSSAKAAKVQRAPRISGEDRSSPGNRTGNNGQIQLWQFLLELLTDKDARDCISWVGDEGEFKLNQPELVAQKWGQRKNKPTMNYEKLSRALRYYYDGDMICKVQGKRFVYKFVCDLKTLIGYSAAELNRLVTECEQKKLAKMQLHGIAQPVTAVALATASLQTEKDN
As to conditions: protein: recombinant; tags: N-terminal GST; dsDNA, one strand shown. A digest of the protocol:
as §1

For a further assay, the target named is T4, ERG (Homo sapiens, UniProt P11308 1-479).
T4 sequence: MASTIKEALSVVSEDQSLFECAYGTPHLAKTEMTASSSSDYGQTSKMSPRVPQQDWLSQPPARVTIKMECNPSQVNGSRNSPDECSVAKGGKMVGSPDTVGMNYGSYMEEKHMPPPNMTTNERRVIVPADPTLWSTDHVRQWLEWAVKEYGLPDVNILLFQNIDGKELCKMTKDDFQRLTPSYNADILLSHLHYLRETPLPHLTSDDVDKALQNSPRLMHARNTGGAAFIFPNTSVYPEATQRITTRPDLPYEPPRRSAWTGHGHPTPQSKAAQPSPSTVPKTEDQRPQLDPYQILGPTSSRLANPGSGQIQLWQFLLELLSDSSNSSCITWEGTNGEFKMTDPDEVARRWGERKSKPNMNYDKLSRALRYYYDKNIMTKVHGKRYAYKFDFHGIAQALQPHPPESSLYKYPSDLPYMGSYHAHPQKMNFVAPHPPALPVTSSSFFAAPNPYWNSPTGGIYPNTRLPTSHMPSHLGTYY
The following applies: protein: recombinant; tags: N-terminal GST; dsDNA, one strand shown. In a few lines: as §1

The next assay has as its target ELF1 (Homo sapiens, UniProt P32519 1-619). The following applies: protein: recombinant; tags: N-terminal GST; dsDNA, one strand shown. In a few lines:
as §1

In another assay the target is T5, EHF (Homo sapiens, UniProt Q9NZC4 1-300).
T5 sequence: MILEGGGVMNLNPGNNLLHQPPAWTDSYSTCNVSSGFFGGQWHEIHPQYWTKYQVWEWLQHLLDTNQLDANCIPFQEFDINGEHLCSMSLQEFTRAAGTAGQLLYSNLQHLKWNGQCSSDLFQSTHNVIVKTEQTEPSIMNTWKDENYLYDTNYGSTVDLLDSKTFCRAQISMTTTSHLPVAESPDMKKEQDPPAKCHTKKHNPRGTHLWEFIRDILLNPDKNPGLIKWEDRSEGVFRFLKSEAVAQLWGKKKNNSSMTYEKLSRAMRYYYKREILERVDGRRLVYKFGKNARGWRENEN
As to conditions: protein: recombinant; tags: N-terminal GST; dsDNA, one strand shown. A digest of the protocol:
as §1

The next assay has as its target SPI1 (Homo sapiens, UniProt P17947 1-270). As to conditions: protein: recombinant; tags: N-terminal GST; dsDNA, one strand shown. In a few lines:
as §1

Another assay concerns the target SPIB (Homo sapiens, UniProt Q01892 1-262). The following applies: protein: recombinant; tags: N-terminal GST; dsDNA, one strand shown. A digest of the protocol: as §1
The next assay deals with T6, ELK3 (Homo sapiens, UniProt P41970 1-407).
T6 sequence: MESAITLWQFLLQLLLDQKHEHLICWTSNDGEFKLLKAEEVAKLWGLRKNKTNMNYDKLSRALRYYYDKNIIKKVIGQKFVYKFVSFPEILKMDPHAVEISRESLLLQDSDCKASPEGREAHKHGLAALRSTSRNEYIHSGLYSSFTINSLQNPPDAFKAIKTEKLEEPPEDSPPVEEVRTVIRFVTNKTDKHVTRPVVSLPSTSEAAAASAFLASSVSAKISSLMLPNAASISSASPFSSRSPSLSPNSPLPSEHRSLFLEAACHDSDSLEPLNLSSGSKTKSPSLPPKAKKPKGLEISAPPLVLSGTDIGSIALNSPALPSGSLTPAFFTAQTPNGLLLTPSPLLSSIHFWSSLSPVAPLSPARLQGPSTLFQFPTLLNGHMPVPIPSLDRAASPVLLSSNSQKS
As to conditions: protein: recombinant; tags: N-terminal GST; dsDNA, one strand shown. In a few lines: as §1

The target in the next assay is T7, FEV (Homo sapiens, UniProt Q99581 1-238).
T7 sequence: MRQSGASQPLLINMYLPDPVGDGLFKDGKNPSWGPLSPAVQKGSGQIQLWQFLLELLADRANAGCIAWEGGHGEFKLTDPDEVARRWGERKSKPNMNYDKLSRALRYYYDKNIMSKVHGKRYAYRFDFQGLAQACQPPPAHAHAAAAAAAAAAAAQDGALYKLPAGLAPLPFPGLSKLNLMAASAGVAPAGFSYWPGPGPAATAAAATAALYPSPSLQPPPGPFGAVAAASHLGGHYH
As to conditions: protein: recombinant; tags: N-terminal GST; dsDNA, one strand shown. A digest of the protocol:
as §1

The target in another assay is ETV5 (Homo sapiens, UniProt P41161 1-510). As to conditions: protein: recombinant; tags: N-terminal GST; dsDNA, one strand shown. A digest of the protocol: as §1
ETV5, sequence (P41161 whole entry): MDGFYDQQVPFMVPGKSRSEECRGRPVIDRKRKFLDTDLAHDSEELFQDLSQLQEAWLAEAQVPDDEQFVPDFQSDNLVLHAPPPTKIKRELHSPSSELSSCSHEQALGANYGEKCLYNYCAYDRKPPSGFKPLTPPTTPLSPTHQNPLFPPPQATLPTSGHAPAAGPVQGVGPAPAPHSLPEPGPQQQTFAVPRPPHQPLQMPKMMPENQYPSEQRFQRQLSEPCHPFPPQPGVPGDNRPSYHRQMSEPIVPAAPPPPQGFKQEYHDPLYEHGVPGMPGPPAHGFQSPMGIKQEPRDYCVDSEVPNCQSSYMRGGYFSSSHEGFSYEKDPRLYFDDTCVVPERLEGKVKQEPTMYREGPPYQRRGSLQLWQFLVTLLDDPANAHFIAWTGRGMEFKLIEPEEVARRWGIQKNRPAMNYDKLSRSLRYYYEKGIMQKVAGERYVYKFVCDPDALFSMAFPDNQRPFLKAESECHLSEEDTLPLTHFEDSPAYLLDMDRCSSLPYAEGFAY
The next assay deals with HSF1 (Homo sapiens, UniProt Q00613 1-529). As to conditions: protein: recombinant; tags: N-terminal GST; chain copies: 3; dsDNA, one strand shown. A digest of the protocol: as §1
HSF1, sequence (Q00613 whole entry): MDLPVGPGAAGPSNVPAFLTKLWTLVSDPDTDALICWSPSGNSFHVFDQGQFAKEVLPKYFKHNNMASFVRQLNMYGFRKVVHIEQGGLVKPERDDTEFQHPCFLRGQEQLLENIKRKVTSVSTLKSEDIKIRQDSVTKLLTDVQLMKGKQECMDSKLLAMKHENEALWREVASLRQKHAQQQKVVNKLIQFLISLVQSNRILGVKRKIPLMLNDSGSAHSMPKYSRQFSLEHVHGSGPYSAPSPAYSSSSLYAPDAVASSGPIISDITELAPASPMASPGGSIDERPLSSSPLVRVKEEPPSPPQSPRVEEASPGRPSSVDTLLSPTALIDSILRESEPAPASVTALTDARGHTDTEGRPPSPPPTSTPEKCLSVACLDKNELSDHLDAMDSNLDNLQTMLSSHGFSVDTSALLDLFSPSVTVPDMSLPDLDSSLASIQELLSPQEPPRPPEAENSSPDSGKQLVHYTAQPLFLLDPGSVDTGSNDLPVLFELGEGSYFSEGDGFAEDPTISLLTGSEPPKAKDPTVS
A further assay concerns the target T8, SPIC (Homo sapiens, UniProt Q8N5J4 1-248).
T8 sequence: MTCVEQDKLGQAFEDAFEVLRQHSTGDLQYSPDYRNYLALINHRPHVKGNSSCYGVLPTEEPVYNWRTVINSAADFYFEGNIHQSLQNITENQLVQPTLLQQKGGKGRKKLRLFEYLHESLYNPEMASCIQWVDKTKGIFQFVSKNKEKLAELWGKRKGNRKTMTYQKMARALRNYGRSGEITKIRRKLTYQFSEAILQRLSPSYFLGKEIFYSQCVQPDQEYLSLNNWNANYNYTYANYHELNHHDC
The following applies: protein: recombinant; tags: N-terminal GST; dsDNA, one strand shown. A digest of the protocol:
as §1

For another assay, the target named is ELF4 (Homo sapiens, UniProt Q99607 1-663). As to conditions: protein: recombinant; tags: N-terminal GST; dsDNA, one strand shown. A digest of the protocol: as §1
ELF4, sequence (Q99607 whole entry): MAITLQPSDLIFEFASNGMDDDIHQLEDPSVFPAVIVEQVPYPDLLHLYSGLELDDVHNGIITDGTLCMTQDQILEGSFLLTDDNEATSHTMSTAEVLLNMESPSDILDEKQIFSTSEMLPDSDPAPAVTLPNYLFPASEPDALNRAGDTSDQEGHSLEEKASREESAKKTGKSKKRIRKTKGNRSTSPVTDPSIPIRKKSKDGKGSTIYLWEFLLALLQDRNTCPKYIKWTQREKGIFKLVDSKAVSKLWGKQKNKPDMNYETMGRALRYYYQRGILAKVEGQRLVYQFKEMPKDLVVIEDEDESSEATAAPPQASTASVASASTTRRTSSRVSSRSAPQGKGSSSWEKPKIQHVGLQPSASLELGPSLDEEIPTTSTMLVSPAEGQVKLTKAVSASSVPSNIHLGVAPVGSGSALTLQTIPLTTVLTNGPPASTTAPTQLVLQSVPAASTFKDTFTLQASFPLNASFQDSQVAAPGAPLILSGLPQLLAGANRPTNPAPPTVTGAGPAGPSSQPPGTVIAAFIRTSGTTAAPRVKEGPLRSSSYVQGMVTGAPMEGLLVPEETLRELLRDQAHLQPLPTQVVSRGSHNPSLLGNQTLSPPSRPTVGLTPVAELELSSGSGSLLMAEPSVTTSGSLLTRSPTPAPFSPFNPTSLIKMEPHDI
For a further assay, the target named is T9, ELK4 (Homo sapiens, UniProt P28324-2 1-405).
T9 sequence: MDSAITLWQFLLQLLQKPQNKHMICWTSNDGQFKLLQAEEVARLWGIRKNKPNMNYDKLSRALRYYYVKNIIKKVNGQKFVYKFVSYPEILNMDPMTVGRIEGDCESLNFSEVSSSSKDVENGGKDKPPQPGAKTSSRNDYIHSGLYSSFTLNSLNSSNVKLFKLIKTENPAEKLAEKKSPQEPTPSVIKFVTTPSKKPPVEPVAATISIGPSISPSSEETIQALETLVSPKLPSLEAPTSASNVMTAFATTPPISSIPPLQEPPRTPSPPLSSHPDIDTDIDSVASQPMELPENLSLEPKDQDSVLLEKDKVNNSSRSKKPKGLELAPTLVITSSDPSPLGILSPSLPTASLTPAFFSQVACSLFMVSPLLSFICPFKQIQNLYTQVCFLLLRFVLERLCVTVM
The following applies: protein: recombinant; tags: N-terminal GST; dsDNA, one strand shown. A digest of the protocol: as §1

In the next assay the target is T10, ETV2 (Homo sapiens, UniProt O00321 1-342).
T10 sequence: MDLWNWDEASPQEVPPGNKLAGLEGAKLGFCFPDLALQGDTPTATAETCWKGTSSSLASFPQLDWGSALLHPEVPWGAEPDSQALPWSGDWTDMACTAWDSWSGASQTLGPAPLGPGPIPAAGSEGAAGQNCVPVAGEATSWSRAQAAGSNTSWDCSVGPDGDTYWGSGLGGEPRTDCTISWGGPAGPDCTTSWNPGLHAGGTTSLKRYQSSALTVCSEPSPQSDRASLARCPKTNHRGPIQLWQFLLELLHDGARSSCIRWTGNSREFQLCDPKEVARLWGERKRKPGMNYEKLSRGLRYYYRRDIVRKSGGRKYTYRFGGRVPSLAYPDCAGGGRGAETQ
The following applies: protein: recombinant; tags: N-terminal GST; dsDNA, one strand shown. A digest of the protocol: as §1

Another assay has as its target T11, ELF3 (Homo sapiens, UniProt P78545 1-371).
T11 sequence: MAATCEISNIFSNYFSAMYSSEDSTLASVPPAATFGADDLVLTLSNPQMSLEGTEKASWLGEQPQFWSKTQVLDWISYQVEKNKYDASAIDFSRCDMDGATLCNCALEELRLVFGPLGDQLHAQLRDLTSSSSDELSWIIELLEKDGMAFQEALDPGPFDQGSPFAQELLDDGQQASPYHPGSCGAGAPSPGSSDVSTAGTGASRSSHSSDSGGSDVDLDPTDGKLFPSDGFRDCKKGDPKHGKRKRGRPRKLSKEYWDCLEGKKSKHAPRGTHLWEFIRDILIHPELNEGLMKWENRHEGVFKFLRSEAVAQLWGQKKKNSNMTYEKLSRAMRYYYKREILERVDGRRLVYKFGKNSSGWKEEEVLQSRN
The following applies: protein: recombinant; tags: N-terminal GST; dsDNA, one strand shown. In a few lines: as §1

The next assay addresses ETV1 (Homo sapiens, UniProt P50549 1-477). The following applies: protein: recombinant; tags: N-terminal GST; dsDNA, one strand shown. A digest of the protocol: as §1

ELF1, sequence (P32519 whole entry): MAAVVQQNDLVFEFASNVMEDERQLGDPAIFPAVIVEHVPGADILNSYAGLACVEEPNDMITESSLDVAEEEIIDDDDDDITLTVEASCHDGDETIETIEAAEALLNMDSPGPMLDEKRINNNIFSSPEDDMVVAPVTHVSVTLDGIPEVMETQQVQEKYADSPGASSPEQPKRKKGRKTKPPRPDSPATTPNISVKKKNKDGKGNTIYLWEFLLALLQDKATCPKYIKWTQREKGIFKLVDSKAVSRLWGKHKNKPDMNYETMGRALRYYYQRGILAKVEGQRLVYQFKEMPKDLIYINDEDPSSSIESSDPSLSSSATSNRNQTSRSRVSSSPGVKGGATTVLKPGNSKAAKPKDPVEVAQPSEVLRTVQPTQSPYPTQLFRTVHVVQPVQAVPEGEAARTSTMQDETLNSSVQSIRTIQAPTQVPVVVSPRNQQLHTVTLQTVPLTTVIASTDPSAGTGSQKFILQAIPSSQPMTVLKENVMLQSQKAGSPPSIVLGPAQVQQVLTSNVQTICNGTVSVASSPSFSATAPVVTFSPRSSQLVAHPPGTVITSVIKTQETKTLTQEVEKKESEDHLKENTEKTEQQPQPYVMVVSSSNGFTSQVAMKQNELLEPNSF
SPIB, sequence (Q01892 whole entry): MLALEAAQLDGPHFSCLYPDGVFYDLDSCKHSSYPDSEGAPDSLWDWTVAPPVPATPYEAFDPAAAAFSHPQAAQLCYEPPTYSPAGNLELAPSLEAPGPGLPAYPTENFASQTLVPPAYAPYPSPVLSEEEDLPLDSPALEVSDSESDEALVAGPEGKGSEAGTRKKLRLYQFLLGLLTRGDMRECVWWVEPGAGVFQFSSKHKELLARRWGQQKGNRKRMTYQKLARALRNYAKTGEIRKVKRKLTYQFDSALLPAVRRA
ETV1, sequence (P50549 whole entry): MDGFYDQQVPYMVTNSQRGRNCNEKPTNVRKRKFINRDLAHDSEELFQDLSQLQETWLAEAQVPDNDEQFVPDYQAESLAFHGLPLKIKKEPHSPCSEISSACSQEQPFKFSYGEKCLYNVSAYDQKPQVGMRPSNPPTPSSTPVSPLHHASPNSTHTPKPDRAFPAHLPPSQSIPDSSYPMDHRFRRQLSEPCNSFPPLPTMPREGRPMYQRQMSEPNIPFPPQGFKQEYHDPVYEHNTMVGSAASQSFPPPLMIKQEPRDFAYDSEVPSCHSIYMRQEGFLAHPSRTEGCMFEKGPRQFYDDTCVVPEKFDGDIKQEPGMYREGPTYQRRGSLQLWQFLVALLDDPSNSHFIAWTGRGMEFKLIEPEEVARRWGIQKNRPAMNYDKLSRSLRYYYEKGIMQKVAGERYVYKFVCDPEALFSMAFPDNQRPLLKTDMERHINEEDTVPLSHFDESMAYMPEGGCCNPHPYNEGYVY

Regarding GGTTCC, the binding signal was 1.52 fold enrichment (6-mer frequency, TF over GST control) with FLI1; 1.64 fold enrichment (6-mer frequency, TF over GST control) in the assay with ELK1; 1.37 fold enrichment (6-mer frequency, TF over GST control) in the assay with GABPA; 1.54 fold enrichment (6-mer frequency, TF over GST control) with ERG; 1.53 fold enrichment (6-mer frequency, TF over GST control) with ELF1; 1.59 fold enrichment (6-mer frequency, TF over GST control) in the assay with EHF. Moreover, the binding signal with SPI1 is 1.75 fold enrichment (6-mer frequency, TF over GST control); with SPIB it was 1.59 fold enrichment (6-mer frequency, TF over GST control); with ELK3, 1.52 fold enrichment (6-mer frequency, TF over GST control); with FEV, 1.68 fold enrichment (6-mer frequency, TF over GST control); in the assay with ETV5, 1.57 fold enrichment (6-mer frequency, TF over GST control); with HSF1, 1.13 fold enrichment (6-mer frequency, TF over GST control). The binding signal with SPIC was 1.38 fold enrichment (6-mer frequency, TF over GST control); with ELF4, 1.44 fold enrichment (6-mer frequency, TF over GST control); with ELK4, 1.38 fold enrichment (6-mer frequency, TF over GST control); with ETV2, 1.32 fold enrichment (6-mer frequency, TF over GST control); in the assay with ELF3 it was 1.7 fold enrichment (6-mer frequency, TF over GST control); with ETV1 it was 1.63 fold enrichment (6-mer frequency, TF over GST control).

Source of the values: paper PMC7862700, “An all-to-all approach to the identification of sequence-specific readers for epigenetic DNA modifications on cytosine”.
